Screens deposited in PubChem by several laboratories.
EBV gp42 block = Epstein-Barr virus gp42 inhibitors, primary screen, biochemical, uHTS, fluorescence polarization; actives 0.42% (n = 220,000); Fluorescence polarization binding assay, mP read-out; inhibition, % (tested at 21.74 µM); in the data active = inhibition above about 50%
Target sequence (Q1HVG2 whole entry, looked up): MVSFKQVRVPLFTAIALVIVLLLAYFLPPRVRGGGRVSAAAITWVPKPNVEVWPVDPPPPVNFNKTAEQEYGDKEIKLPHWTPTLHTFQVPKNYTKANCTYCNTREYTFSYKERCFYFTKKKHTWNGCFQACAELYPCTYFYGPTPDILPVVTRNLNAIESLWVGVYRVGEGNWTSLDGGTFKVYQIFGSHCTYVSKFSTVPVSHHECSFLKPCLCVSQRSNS
LANA DNA inh = inhibitors of KSHV C-LANA binding to DNA, primary screen, biochemical, fluorescence polarization, FAM-LBS DNA, MBP-C-LANA, single point; Kaposi's sarcoma herpesvirus LANA C-terminal domain (residues 932-1162) DNA binding; inhibition, % at 9 µM; actives 0.078% (n = 340,000); AID 504423, 2011;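 active = highest replicate inhibition at or above 60% at 9 µM, even if other replicates fall short; inactive = all replicates below 60% inhibition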;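 note: 0% = neutral control wells and 100% = 4 µM acridine orange control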
Keap1 Nrf2 FP = Keap1-Nrf2 protein-protein interaction inhibitors, primary screen, biochemical, fluorescence polarization, single point | inhibition, % at 9.4 µM | Kelch-like ECH-associated protein 1 (Homo sapiens), Q14145 | actives 0.15% (n = 340,000) | Keap1 Kelch-Nrf2 peptide fluorescence polarization, 1536-well; in the data active = inhibition above about 12%; inconclusive = no clear call, values can overlap the other calls; inactive = below about 7.3%;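 note: human Keap1 Kelch domain with fluorescein labeled Nrf2 9mer peptide probe; 0% = neutral control wells and 100% = peptide positive control; higher means more block of Keap1 binding to Nrf2 peptide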
GLD-1 RNA inh = GLD-1/TGE RNA complex disruptors, primary screen, biochemical, fluorescence polarization | purified GLD-1 + fluorescein TGE RNA | inhibition, % at 5.96 µM | actives 0.44% (n = 320,000) | Female germline-specific tumor suppressor gld-1 (Caenorhabditis elegans), Q17339 | AID 2280, 2010;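 active = percent inhibition above a per-plate cutoff, the plate mean of test compounds plus 3 SD, cut at about 30% in these data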;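 note: 0% = DMSO wells with GLD-1 and probe and 100% = wells lacking GLD-1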
LANA-H2B inh = blockers of LANA interaction with H2A/H2B – biochemical, FP readout, HTS, primary screen; AID 2629, 2010; Protein LANA1 (Human herpesvirus 8 type P (isolate GK18)), Q9QR71; actives 0.6% (n = 320,000); inhibition, % (test concentration not listed); cell-free LANA-H2A/H2B peptide, fluorescence polarization; in the data active = inhibition mostly above about 10%, no sharp cut-off; inactive = mostly below about 6.7%
eLon inh = inhibitors of E. coli Lon protease, primary screen, biochemical, fluorescence polarization | P0A9M0 | purified E. coli Lon protease | inhibition, % at 7.94 µM | actives 0.42% (n = 360,000); in the data active = inhibition above about 13%, passing the limit was not always enough;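 note: 0% = enzyme with probe and DMSO and 100% = no enzyme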
E coli Lon conf = E. coli Lon protease inhibitor retest, confirmation, biochemical, fluorescence polarization | shares compounds with eLon inh | actives 31% (n = 1,400) | inhibition, % at 7.94 µM | AID 602230, 2012 | purified E. coli Lon; in the data active = inhibition above about 16%;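 note: 0% = enzyme with probe and DMSO and 100% = no enzyme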
* hit, by the source's call; ? = inconclusive; nt = not tested or not shown; + = active, no number. An excerpt weighted towards active compounds, which were near 1.5% of everything screened.

SMILES	EBV gp42 block	LANA DNA inh	Keap1 Nrf2 FP	GLD-1 RNA inh	LANA-H2B inh	eLon inh	E coli Lon conf
CN1CCN(C(=O)c2ccc3c(c2)N(Cc2ccccc2F)C(=O)c2ccccc2S3=O)CC1 (stereo unspecified)	nt	1	-6	-6	0	16*	6
O=C1c2ccccc2C(c2nnnn2-c2ccc3c(c2)OCCO3)N1CCCn1ccnc1 (stereo unspecified)	nt	nt	nt	nt	nt	0	nt
COc1ccc(S(=O)(=O)N2CCN(Cc3ccc4c(c3)OCO4)CC2)cc1	nt	1	0	0	3	43*	2
CC1Sc2ccc(S(=O)(=O)CCC(=O)N3CCN(c4ccccc4)CC3)cc2NC1=O (stereo unspecified)	nt	-1	0	-2	-14	0	nt
CN(C(=O)C(=O)c1cn(CC(=O)N2CCCC2)c2ccccc12)C1CCCCC1	nt	1	0	3	4	39*	-12
CCC(C)[C@H](NC(=O)C1CC(=O)N(c2ccc3c(c2)OCCO3)C1)C(=O)NC1CCCC1 (stereo partly specified)	nt	1	-3	4	-2	-1	nt
C=CCN(c1nc(C)c(Br)c(OC)n1)S(=O)(=O)c1ccc(C)cc1	nt	3	-2	7	-3	49*	6
O=c1c2cc([N+](=O)[O-])ccc2nc2n1CCCC2	nt	0	-1	-4	6	19*	-6
Cc1ccc(C(=O)Nc2nc(=O)n(C(=O)c3ccccc3C)s2)cc1	-6	2	0	4	-3	19*	31*
NS(=O)(=O)c1cc2c(cc1Cl)NC(CC1CCCC1)NS2(=O)=O (stereo unspecified)	-2	1	-3	2	-1	-5	nt
FC(F)(F)Oc1ccccc1C(c1nnnn1C1CCCC1)N1CCN(C/C=C/c2ccccc2)CC1 (stereo unspecified)	nt	nt	nt	nt	nt	-10	nt
Cn1c(CNC(=O)Nc2cccc(Cl)c2)nnc1SCc1ccccc1	-5	0	-6	5	0	15*	-13
CC1=C(C(=O)c2ccccc2)C(c2cccc([N+](=O)[O-])c2)NC(=S)N1 (stereo unspecified)	-5	-1	-3	-2	-3	26*	1
O=C(N/N=C/c1ccc([N+](=O)[O-])o1)c1cc2ccccc2o1	-21	1	-2	1	2	-10	nt
N#Cc1ccccc1OCC(=O)NNC(=O)CNC(=O)c1ccc(Br)o1	nt	0	5	7	1	9	nt
C/C(=N/Nc1ccc(C(=O)c2c(C)cc3ccccn23)cc1[N+](=O)[O-])c1ccc(O)cc1	nt	0	-4	nt	nt	-24	nt
CCSc1ncc(Cl)c(C(=O)Nc2ccc(S(=O)(=O)Nc3ncccn3)cc2)n1	nt	1	4	-2	1	-6	nt
Cc1noc(-c2ccccc2)c1NC(=O)Nc1ccc2nc([C@H]3C[C@H](O)[C@@H](CO)O3)[nH]c2c1	nt	nt	nt	nt	nt	17*	2
COc1cc([N+](=O)[O-])cc2sc(NC(=O)C3CC3)nc12	2	0	2	0	-1	-1	nt
O=C(NCCOc1ccccc1)C1Nc2ccc(OC(F)(F)F)cc2C2C=CCC12 (stereo unspecified)	nt	-4	6	0	2	3	nt
Oc1ccc(NC(=S)N=Nc2c(O)[nH]c3ccccc23)cc1	2	-1	-5	0	1	18*	21*
Cc1ccc(C=Nc2cccnc2N)cc1	4	11	5	80*	-1	+	5
COCCNC(=O)C1(C)CCN(C(=O)c2nc(C)oc2C)C1 (stereo unspecified)	nt	nt	nt	nt	nt	0	nt
COc1cc2c(cc1OC)-c1cc3ccc4c(c3c[n+]1CC2)OCO4	126*	43	5	40*	-11	156*	106*
COc1ccc(N(CC(=O)Nc2ccc(S(=O)(=O)N3CCOCC3)cc2)S(C)(=O)=O)cc1OC	nt	nt	nt	nt	nt	16*	6
SMILES	EBV gp42 block	LANA DNA inh	Keap1 Nrf2 FP	GLD-1 RNA inh	LANA-H2B inh	eLon inh	E coli Lon conf
Cc1occc1C(=O)NC(C)C1CCCO1 (stereo unspecified)	5	0	2	11	-2	15*	-3
O=C(CCCOc1ccccc1)Nc1ccc(Cl)c(S(=O)(=O)N2CCOCC2)c1	nt	2	3	-5	1	1	nt
CCN1C[C@@H]2[C@@H]3C(=O)N(Cc4ccccc4)C(=O)[C@@H]3[C@](C)(C1=O)N2C(=O)c1ccc(F)cc1	nt	2	0	nt	nt	5	nt
C=CCn1c(SCc2ccc(F)cc2)nnc1-c1sc2nc(C)cc(C)c2c1N	-7	0	-3	6	-1	-11	nt
O=C(COc1ccc(F)cc1Cl)NC1CCCCCC1	nt	-1	4	0	-4	160*	-8
OCCN1CCN(CC(O)COCCOc2ccc(Br)cc2)CC1 (stereo unspecified)	3	-1	-3	2	3	69*	-2
Cc1ccc(S(=O)(=O)N2C[C@H]3C(=O)C[C@@H](c4ccc(Cl)cc4)N(S(=O)(=O)c4ccc(C)cc4)[C@H]3C[C@H]2c2ccc(Cl)cc2)cc1	nt	nt	nt	nt	nt	-6	nt
O=C(NCC1CC1)c1csc(COCCO)n1	nt	nt	nt	nt	nt	-3	nt
O=C(COc1ccc(Cl)cc1Cl)N/N=C/C1CC=CCC1 (stereo unspecified)	nt	-1	-2	-2	-3	-6	nt
C=CCn1c(N)cc(=O)nc1SCC(=O)Nc1ccc(C(=O)OCC)cc1	nt	0	-5	6	0	2	nt
CCn1nnc(C(=O)O)c1C(=O)O	-7	-1	-2	4	-2	16*	-8
CCOC(=O)C1Nc2ccccc2C2c3ccccc3CC12 (stereo unspecified)	nt	-2	4	-10	2	30*	29*
CCOc1ccc(NC(=O)CSC2=NCCN2)cc1	-2	2	-2	6	7	45*	4
Cc1ccccc1-n1ccnc1SCC(=O)Nc1cccc(S(=O)(=O)NC2=NCCC2)c1	nt	0	0	2	-1	17*	-1
CCCCS(=O)(=O)Nc1ccc(N2CCOCC2)c(S(=O)(=O)N2CCOCC2)c1	nt	0	-2	-4	-1	19*	5
COc1cccc(OC)c1C(=O)NNC(=O)c1cccc(COc2ccc3c(c2)CCC3)c1	23	1	-1	5	-4	15*	-1
O=C1CC[C@H](OCc2ccccc2)CCN1[C@H](CSc1ccccc1)Cc1ccccc1	nt	-3	-6	1	0	-4	nt
